This note sets out measurements from PubChem BioAssay AID1851 (National Center for Advancing Translational Sciences (NCATS), 2009).

About 5,100 (32%) of roughly 16,000 compounds were called active. Not shown: some 25% with an inconclusive outcome. The list shows a part of the results. Unmarked numbers belong to inactive results. Calls follow the shape of the dose curve; as a rule, active = well fitted curve in the direction sought with a large enough effect; inconclusive = small, poorly fitted or top-dose-only effect, or effect the other way; inactive = no such curve, though single readings can be large or run the other way.
% is scaled to controls: 0 for no effect and ±100 for the full control effect.

Cytochrome P450 3A4 (Homo sapiens), sequence (P08684 whole entry, looked up): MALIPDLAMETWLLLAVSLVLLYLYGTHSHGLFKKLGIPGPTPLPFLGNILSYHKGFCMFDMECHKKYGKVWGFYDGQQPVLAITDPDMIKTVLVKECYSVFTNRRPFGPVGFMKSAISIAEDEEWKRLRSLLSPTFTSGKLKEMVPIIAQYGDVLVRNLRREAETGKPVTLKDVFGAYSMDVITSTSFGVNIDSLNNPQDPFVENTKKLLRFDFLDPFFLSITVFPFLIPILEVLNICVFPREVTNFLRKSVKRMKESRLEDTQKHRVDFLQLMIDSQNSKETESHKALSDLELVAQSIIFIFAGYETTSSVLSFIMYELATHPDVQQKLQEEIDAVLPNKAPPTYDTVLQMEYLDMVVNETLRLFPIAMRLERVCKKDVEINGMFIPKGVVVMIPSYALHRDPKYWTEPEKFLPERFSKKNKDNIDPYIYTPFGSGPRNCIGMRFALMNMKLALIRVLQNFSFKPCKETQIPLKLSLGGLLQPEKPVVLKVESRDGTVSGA

For this experiment, the target named is Cytochrome P450 3A4 (Homo sapiens) (UniProt P08684). In words: Cytochrome panel assay with activity outcomes. Particulars: recombinant CYP, pro-luciferin dealkylation, luminescence, p450-cyp3a4; series mostly up to 57.1 µM; activity, negative = inhibition: at the top concentration. On the procedure:
The P450 gene superfamily is involved in the metabolism and clearance of xenobiotics. This assay used various human CYP P450 isozymes to measure the dealkylation of various pro-luciferin substrates to luciferin. The luciferin is then measured by luminescence after the addition of a luciferase detection reagent. Pro-luciferin substrate concentration in the assay was equal to its KM for its CYP P450 isozyme. Inhibitors and some substrates limit the production of luciferin, and decrease measured luminescence.
NCGC Assay Protocol Summary:
1, Reagent, 2 uL, Isozyme and Pro-Luciferin
2, Library compounds, 23 nl, 40 uM to 0.24 nM dilution series
3, Controls, 23 nl, Isozyme specific inhibitor
4, Reagent, 2 uL, NADPH regeneration solution
5, Incubation time, 60 min, Isozyme specific temperature
6, Reagent, 4ul, Detection reagent
7, Incubation time, 20 min, Isozyme specific temperature
8, Detection, 1 sec, ViewLux luminescent read
The luciferase-based P450-GloTM Screening Systems were obtained from Promega (Madison, WI) for CYP 1A2 (V9770), CYP 2C9 (V9790), CYP2 C19 (V9880), CYP 2D6 (V9890), and CYP 3A4 Luciferin-PPXE (V9910) and were adapted for 1,536-well microplates and an automated protocol. The control compounds furafylline for 1A2 (F124), sulfaphenazole for CYP 2C9 (S0758), ketoconazole for CYP 2C19 (K1003), quinidine for 2D6 (Q3625), and ketoconazole for 3A4 (K1003) were purchased from Sigma Aldrich (St. Louis, MO). Recombinant P450 enzymes were obtained from baculovirus constructs expressed in insect cells (BD/Gentest).
Medium-binding white solid Kalypsys plates used. Mixtures kept on ice. 1A2: 10 nM 1A2, 100 uM Luc-ME, 100 mM KPO4; 2C9: 10 nM 2C9, 100 uM Luc-H, 25 mM KPO4; 2C19: 5 nM 2C19, 10 uM Luc-H EGE, 50 mM KPO4; 2D6: 5 nM 2D6, 30 uM Luc-ME EGE, 100 mM KPO4; 3A4: 10 nM, 25 uM Luc-PPXE. All amounts are reflected in their final concentration, working concentration is 2x.
NADPH regeneration solution: 1.3 mM NADP+, 3.3 mM glucose-6-phosphate, 3.3 mM MgCl2, 0.4 U/mL glucose-6-phosphate dehydrogenase for all isozymes, 200 mM KPO4 for 3A4. Mixture prepared at RT but kept on ice during automated run.
RT incubation in auxilliary plate hotel for 1A2, 2D6, and 3A4; 37C for 2C9 and 2C19.
Keywords: P450, CYP1A2, CYP2C19, CYP2C9, CYP2D6, CYP3A4, Luciferase, MLSMR, MLSCN, NIH Roadmap, qHTS, NCGC
For orientation: AC50 means the concentration at which the activity in the assay is half-maximal. Consider `COC(=O)[C@@]1(Cc2ccc(F)cc2)[C@@H]2C(=CC(=O)[C@H]2CC(=O)C(=O)N(C)C)CN1C(=O)c1ccccc1`, for which the AC50 was 10 µM (active).
As for `O=[N+]([O-])c1cc(C(F)(F)F)ccc1NCCCCNS(=O)(=O)c1ccc2ccccc2c1`, the AC50 is 14.1 µM (active).
For the compound `CCSc1nc2c(c(=O)[nH]1)C(c1ccccn1)C1=C(CC(C)(C)CC1=O)N2` (configuration not stated), the “activity, negative = inhibition” value is -27.4%.
Same read-out and setting: the result for `COCCCNC(=O)/C=C/c1ccc(Cl)cc1` reads -5.86%; that for `COC(=O)CNC(=O)/C=C/c1ccc(OC)cc1`, -5.5%.
For the compound `Cc1noc(C)c1COc1cccc(C(=O)OCC(=O)N2CC(=O)Nc3ccccc32)c1`, the AC50 is 4.47 µM (active).
For the compound `COCCn1c(C)cc(C2=NNC(=Nc3ccc(F)cc3)SC2)c1C`, the activity, negative = inhibition is 15.3% [at 11.4 µM].
The same measure, in the same setting: the figure for `CCn1c(SCc2ccc(C#N)cc2)nnc1-c1ccc(S(=O)(=O)N2CCCCC2)cc1` is 16.3%.
On to `COc1cc(NC(=O)c2c(F)cccc2F)nc(OC)n1`, for which the “activity, negative = inhibition” value was -27.2%.
As to `CC(C)NC(=O)/C(=N\O)c1ccccc1`, the “activity, negative = inhibition” value was 0.0184%.
Regarding `CN(C)CCCn1cc(C2=C(c3c[nH]c4ccccc34)C(=O)NC2=O)c2ccccc21`, the AC50 is 12.6 µM (active).
`CN(C)/C=C/C(=O)c1ccc(Cl)cc1`: the “activity, negative = inhibition” value was -19.9%.
In the case of `COc1ccc(S(=O)(=O)Nc2cccc(Cl)c2)cc1OC`, the concentration at half-maximal activity (AC50) was 6.31 µM (active).
Turning to `CSc1nsc(SC)c1NC(=O)Nc1ccccn1`, the “activity, negative = inhibition” value is -5.92%.
Take `CCOc1[nH]n(-c2ccc(Cl)cc2)c(=O)c1C=Nc1ccc(Cl)cc1`: the “activity, negative = inhibition” value is -6.06%.
For `CC#CCCCC(=O)Nc1ccc(C(=O)O)cc1`, the “activity, negative = inhibition” value is -7.69%.
As for `CCn1c(=O)[nH]c2ccccc21`, the “activity, negative = inhibition” value is -7.93%.
Take `COc1ccc(C(=O)N2CCC[C@@]3(CCN(C(=O)Nc4ccccc4)C3)C2)cc1`: the AC50 is 15.8 µM (active).
`COCCn1c(=O)c(-c2cccs2)nc2cnc(Oc3ccccc3)nc21`: the AC50 was 20 µM (active).
For `O=C(Nc1cccc(OC(=O)c2cccnc2)c1)c1cccnc1`, the activity, negative = inhibition was -4.22% [at 2.29 µM].
Same read-out and setting: the figure for `CCC(=O)NC(Nc1sc2c(c1C(=O)OC)CCCC2)(C(F)(F)F)C(F)(F)F` is -7.25% [at 2.29 µM]; for `Cn1c(CNS(=O)(=O)c2ccc(F)cc2)n[nH]c1=S` it is -10.2%.
On to `Cc1sc2nc(SCc3nc(-c4cccs4)no3)n(-c3ccccc3)c(=O)c2c1C`, for which the “activity, negative = inhibition” value was -1.01%.
The same measure, in the same setting: the result for `C[C@@H](N)[C@@H](C)Cc1ccccc1` reads -8.05% [at 11.4 µM].
As for `COc1ccccc1CNc1cc(-c2cccc(NS(C)(=O)=O)c2)ncn1`, the concentration at half-maximal activity (AC50) is 5.01 µM (active).
`O=C(Cc1ccc(Br)cc1)Nc1ccccc1Sc1ccccc1`: the AC50 is 6.31 µM (active).
Take `CCCC/C=C/C(NC(=O)Oc1cccc(C(F)(F)F)c1)c1ccccc1` (configuration not stated): the AC50 is 15.8 µM (active).
On to `Cc1cc(C)c(C#N)c(SCc2cc3c(cc2Cl)OCO3)n1`, for which the AC50 is 3.98 µM (active).
On to `CN(C)C(=O)CN(c1ccc2c(c1)OCO2)S(C)(=O)=O`, for which the AC50 was 25.1 µM (active).
Regarding `COC(=O)C1CSC(C(=O)OC)N1C(=O)Nc1ccccc1` (configuration not stated), the “activity, negative = inhibition” value was -29.1%.
Still for that read-out and setting: the figure for `CC(=O)NNc1cccc(Cl)n1` is 8.92%; for `CSc1nc(N)nc(SCC(=O)Nc2ccc(Cl)cc2)c1C#N` it is 6.12%.
